The results in this text go back to PubChem BioAssay (NCATS).

Molecules are shown by their SMILES. A number with no mark means an inactive call. Results filed as inconclusive are left out. Calls of active or inactive are those of the source. Unless noted, the call rests on the fitted dose curve; in most records, active means well fitted curve in either direction with a large enough effect (not every such curve was filed as active); inconclusive means small, poorly fitted or top-dose-only effect, or another doubt; inactive means flat fitted curve, though single readings scatter.

Test [1] deals with Lysosomal acid glucosylceramidase (Homo sapiens) (UniProt P04062). As to the kind of experiment: Glucocerebrosidase-p2 (AID 348; in the data active means potency below about 10 µM; further: potency means the concentration at half of the fitted maximal effect). As to conditions: purified GBA, blue fluorogenic substrate, 40 min. In a few lines:
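Compounds titrated from 0.6 nM upwards against 0.2 nM enzyme in pH 5.9 citric acid/KH2PO4, taurocholate, tween-20; blue fluorogenic substrate 80 uM, 40 min room temperature, stopped and read Ex 365/Em 440 for AC50.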

Test [2] in a line: AP1 Signaling Pathway (AID 357). Further: on the % scale 0 is the no-effect control and ±100 the full control effect. As to conditions: ME-180 AP-1-bla reporter, EGF-induced, beta-lactamase ratio, 5 h; at 7.69 µM (top of the series) unless noted. In a few lines: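 AP-1-bla ME-180 cells with beta-lactamase reporter under AP-1 response element, stimulated with EC50 EGF; compounds titrated, 5 hours at 37 degrees Celsius. CCF4 read at 460/530 nm ratio; positive and negative modulators judged by AC50.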

Test [3] is described as follows: NFAT Signaling Pathway (AID 444).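 Further: carbachol stimulus at about its EC50 of 1 µM final; on the % scale 0 is the no-effect control and ±100 the full control effect.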 As to conditions: Jurkat NFAT-bla M1, carbachol, beta-lactamase ratio, 5 h; at 7.69 µM (top of the series) unless noted. In short, it runs like this:
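Jurkat cells with NFAT-driven β-lactamase reporter and co-expressed M1 receptor, stimulated with carbachol (final 1 uM, ~EC50), compound titration, 5 h at 37 °C. CCF4 loaded 1 h at RT; 460/530 nm ratio gave %activity and AC50.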

The nature of test [4]: Stat Signaling Pathway (AID 446).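 Further: ME-180 cervical cancer cells given 40 pM IL-6 alongside compound; SIE-controlled beta-lactamase reporter measured as 460/530 nm FRET emission ratio; on the % scale 0 is the no-effect control and ±100 the full control effect.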 As to conditions: ME-180 SIE beta-lactamase reporter, IL-6 stimulated, 5 h; at 7.69 µM (top of the series) unless noted. In short, it runs like this:
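Reporter line: ME-180 cervical carcinoma, SIE-beta-lactamase. Treatment: compound with 40 pM IL-6, 5 hrs, 37 C, in low-serum OPTI-MEM with 10 mM HEPES pH 7.3. Detection: 460/530 nm fluorescence.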

Test [5] concerns the target Glucocorticoid receptor (Homo sapiens) (UniProt P04150). Description: GR-GFP Redistribution (AID 450;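 active means compounds whose dose series gives a full or clear partial fitted curve of increased nuclear translocation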; further: potency means the concentration at half of the fitted maximal effect). As to conditions: U2OS GR-GFP nuclear translocation, laser cytometry, 2 h.
The target is the same in test [6]. Description: GR-EFC Redistribution (AID 451; calls by dose curve; further: potency means the concentration at half of the fitted maximal effect). As to conditions: CHO-K1 GR-EFC translocation, beta-gal luminescence, 2 h. In short, it runs like this:
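CHO-K1 cells expressing nuclear EA and GR-ED fragments of b-gal; compounds titrated up to 46 uM final, 2 h at 37 C. GR nuclear translocation read as complemented b-gal luminescence after 1 h RT detection.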

In test [7] the target is Mitogen-activated protein kinase 10 (Mus musculus) (UniProt Q61831). As to the kind of experiment: JNK3 AlphaScreen Assay (AID 530).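 Further: kinase came from lysate of stimulated human HepG2 cells.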 Further: potency means the concentration at half of the fitted maximal effect.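 On activity change, negative = inhibition: signal reports phosphorylation of biotinylated GST-cJun 1-79 at Ser73 with 10 µM ATP; on the % scale 0 is the no-effect control and ±100 the full control effect.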 As to conditions: JNK3 lysate, c-Jun phosphorylation; series mostly up to 11.4 µM. In a few lines: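 qHTS format: compounds tested as titrations against IL-1beta/TNF-alpha-activated HepG2 lysate JNK3 with biotin-GST-cJun substrate and 10 uM ATP at room temperature. Loss of anti-phospho-cJun AlphaScreen signal indicates inhibition.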

Test [8] deals with 3',5'-cyclic-AMP phosphodiesterase 4B (Homo sapiens) (UniProt Q07343). As to the kind of experiment: qHTS Assay for Inhibitors of PDE-IV (AID 607; active means well fitted activation curve with a large enough effect in the main read-out, with a control signal flat, not every such curve was filed as active; further: % of control where 0% means no effect). As to conditions: HEK293 ACTOne CNG channel cells, membrane potential fluorescence; series mostly up to 22.9 µM. In short, it runs like this:
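Cell-based read-out of cAMP via a modified cyclic nucleotide-gated channel and membrane potential dye (535/590 nm) in HEK293 cells expressing PDE4 endogenously. Compounds tested up to 22.9 uM final; 100 uM RO 20-1724 reference.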
(In general: qHTS replaces the single test concentration by a dilution series.)

Sequence of 3',5'-cyclic-AMP phosphodiesterase 4B (Homo sapiens) (Q07343 whole entry, looked up): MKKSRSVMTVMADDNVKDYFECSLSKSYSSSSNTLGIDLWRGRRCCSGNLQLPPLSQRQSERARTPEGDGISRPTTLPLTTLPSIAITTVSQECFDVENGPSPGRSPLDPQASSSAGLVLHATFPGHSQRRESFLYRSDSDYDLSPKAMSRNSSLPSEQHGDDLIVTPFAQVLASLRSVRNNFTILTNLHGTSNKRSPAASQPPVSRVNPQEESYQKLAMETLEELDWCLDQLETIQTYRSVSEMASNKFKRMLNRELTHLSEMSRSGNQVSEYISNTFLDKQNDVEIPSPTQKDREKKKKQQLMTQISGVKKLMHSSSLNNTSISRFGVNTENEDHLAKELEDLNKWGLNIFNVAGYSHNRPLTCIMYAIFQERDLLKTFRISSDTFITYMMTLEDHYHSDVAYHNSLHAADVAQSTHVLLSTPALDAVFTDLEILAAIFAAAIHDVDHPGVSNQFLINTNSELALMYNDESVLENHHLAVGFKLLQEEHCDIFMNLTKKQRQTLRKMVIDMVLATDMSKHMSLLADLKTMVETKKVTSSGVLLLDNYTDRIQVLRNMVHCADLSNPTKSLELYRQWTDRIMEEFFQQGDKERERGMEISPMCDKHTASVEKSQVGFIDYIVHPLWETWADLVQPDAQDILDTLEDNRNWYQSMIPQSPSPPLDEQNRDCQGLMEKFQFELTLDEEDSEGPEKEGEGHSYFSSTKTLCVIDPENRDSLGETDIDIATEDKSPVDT
Sequence of Lysosomal acid glucosylceramidase (Homo sapiens) (P04062 whole entry, looked up): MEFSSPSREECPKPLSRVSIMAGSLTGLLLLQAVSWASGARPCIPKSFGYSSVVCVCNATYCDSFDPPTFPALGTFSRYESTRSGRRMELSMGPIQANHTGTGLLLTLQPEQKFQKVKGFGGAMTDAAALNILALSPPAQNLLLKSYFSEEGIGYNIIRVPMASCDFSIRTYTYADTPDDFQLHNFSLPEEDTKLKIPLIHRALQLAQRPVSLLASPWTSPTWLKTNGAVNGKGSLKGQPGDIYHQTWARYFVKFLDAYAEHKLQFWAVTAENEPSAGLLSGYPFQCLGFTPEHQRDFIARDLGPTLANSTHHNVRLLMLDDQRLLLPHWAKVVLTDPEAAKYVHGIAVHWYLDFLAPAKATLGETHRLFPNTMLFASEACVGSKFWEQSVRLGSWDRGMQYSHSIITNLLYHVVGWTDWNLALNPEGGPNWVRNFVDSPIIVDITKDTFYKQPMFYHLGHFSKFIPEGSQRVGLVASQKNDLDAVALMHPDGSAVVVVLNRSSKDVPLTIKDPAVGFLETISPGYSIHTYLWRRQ
Sequence of Glucocorticoid receptor (Homo sapiens) (P04150 whole entry, looked up): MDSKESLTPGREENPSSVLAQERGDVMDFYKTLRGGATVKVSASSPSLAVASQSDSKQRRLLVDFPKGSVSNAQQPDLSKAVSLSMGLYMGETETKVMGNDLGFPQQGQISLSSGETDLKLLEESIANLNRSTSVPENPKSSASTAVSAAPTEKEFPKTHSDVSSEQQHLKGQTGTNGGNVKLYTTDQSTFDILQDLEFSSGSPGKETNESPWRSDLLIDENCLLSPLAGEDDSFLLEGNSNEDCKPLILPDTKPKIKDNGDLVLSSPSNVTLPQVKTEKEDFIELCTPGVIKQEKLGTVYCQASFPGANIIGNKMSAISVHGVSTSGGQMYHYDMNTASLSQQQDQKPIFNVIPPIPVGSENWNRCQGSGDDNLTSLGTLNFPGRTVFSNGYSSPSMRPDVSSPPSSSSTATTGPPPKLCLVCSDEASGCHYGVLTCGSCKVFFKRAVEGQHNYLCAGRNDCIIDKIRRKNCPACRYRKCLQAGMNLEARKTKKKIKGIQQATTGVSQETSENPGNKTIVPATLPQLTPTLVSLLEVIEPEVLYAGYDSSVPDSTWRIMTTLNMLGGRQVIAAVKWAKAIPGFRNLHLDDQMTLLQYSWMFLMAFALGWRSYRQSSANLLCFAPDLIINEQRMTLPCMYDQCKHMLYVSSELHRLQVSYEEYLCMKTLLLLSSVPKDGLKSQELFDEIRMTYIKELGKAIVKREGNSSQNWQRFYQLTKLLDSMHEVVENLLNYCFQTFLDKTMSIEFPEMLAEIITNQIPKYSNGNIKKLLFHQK

Take `Clc1ccc(CSc2ncnc3c2ncn3[C@@H]2CCCCO2)cc1`: the Potency in test [1] is > 11.4 µM; in test [5], > 46 µM; in test [6] it was > 9.22 µM. Besides, the activity change, negative = inhibition in test [2] is -8.23%; in test [3] it was 12.9%. Further, the activity, negative = inhibition in test [4] is -14.7%. Further, the Potency result in test [7] and in test [8] was “inactive” each time.
Turning to `N=C(N)c1ccc(/C=C\c2ccc(C(=N)N)cc2)cc1`, the Potency in test [1] was > 11.4 µM; in test [5], > 46 µM; in test [6], > 9.22 µM. For the same compound, the activity change, negative = inhibition in test [2] was 0.27%; in test [3], -7.18%. In addition, the activity, negative = inhibition in test [4] was 7.39%. Further, the Potency result in test [7] and in test [8] was “inactive” in each case.
In the case of `C[C@@H](CCC[C@@H]1SC[C@H]2NC(=O)N[C@H]12)C(=O)O`, the Potency in test [1] was > 11.4 µM; in test [5], > 46 µM; in test [6], > 9.22 µM; in test [7], 0.0316 µM (active). In addition, the activity change, negative = inhibition in test [2] is -0.543%; in test [3], -21.7%. The activity, negative = inhibition in test [4] was -4.44%. Besides, in test [8], the Potency result was “inactive”.
Turning to `Cc1ccc(S(=O)(=O)OCC(=O)O)cc1`, the Potency in test [1] is > 11.4 µM; in test [5], > 46 µM; in test [6] it was > 9.22 µM. Moreover, the activity change, negative = inhibition is 2.36% in test [2] and 4.54% in test [3]. In addition, in test [4], the activity, negative = inhibition is 5.39%. Also, the Potency entry in test [7] and in test [8] was “inactive” in each case.
For `COC(=O)[C@@H]1C(O)[C@@H](C(=O)OC)[C@H](C)N(C)[C@@H]1C` (some centres undefined), the Potency was > 11.4 µM in test [1], > 46 µM in test [5] and > 9.22 µM in test [6]. Further, the activity change, negative = inhibition in test [2] is 3.71%; in test [3], 14.1%. Besides, the activity, negative = inhibition in test [4] is -1.12%. The Potency entry in test [7] and in test [8] was “inactive” throughout.
`CC(=O)Nc1nc2ncc(C=O)nc2c(=O)[nH]1`: the Potency in test [1] was > 11.4 µM; in test [5] it was > 46 µM; in test [6], > 9.22 µM. Also, the activity change, negative = inhibition was -2.43% in test [2] and 17.3% in test [3]. Besides, the activity, negative = inhibition in test [4] is 5.76%. Further, the Potency result in test [7] and in test [8] was “inactive” throughout.
As for `C=C(C)CN(CC#N)CC(=C)C`, the Potency in test [1] is > 11.4 µM; in test [5], > 46 µM; in test [6], > 9.22 µM. Moreover, the activity change, negative = inhibition in test [2] was 2.17%; in test [3], 9.57%. Besides, the activity, negative = inhibition in test [4] is 16.5%. For the same compound, the Potency entry in test [7] and in test [8] was “inactive” throughout.
Take `O=C1c2ccccc2-c2ccc(N=[N+]([O-])c3ccc4c(c3)C(=O)c3ccccc3-4)cc21`: the results for the Potency in test [1], in test [5] and in test [6] were > 11.4 µM, > 46 µM and > 9.22 µM, respectively. Further, the activity change, negative = inhibition in test [2] is 5.38%; in test [3], 10.2%. The activity, negative = inhibition in test [4] is 7.21%. The Potency entry in test [7] and in test [8] was “inactive” throughout.
Consider `O=C(O)c1ccccc1-c1ccccc1C(=O)c1ccccc1`, for which the values for the Potency in test [1], in test [5] and in test [6] were > 11.4 µM, > 46 µM and > 9.22 µM, respectively. Moreover, the activity change, negative = inhibition in test [2] was 6.33%; in test [3], 5.49%. For the same compound, in test [4], the activity, negative = inhibition is 2.8%. Besides, the Potency result in test [7] and in test [8] was “inactive” each time.
With `Nc1ccc(Cc2ccc(N)c(C(=O)O)c2)cc1C(=O)O`, the Potency was > 11.4 µM in test [1], > 46 µM in test [5] and > 9.22 µM in test [6]. Further, the results for the activity change, negative = inhibition in test [2] and in test [3] were 12.6% and 16.6%, respectively. For the same compound, the activity, negative = inhibition in test [4] was 1.75%. In addition, the Potency entry in test [7] and in test [8] was “inactive” each time.
As for `COc1cccc(CSCC(=O)O)c1`, the Potency in test [1] is > 11.4 µM; in test [5] it was > 46 µM; in test [6], > 9.22 µM. Also, the activity change, negative = inhibition was -5.92% in test [2] and 6.63% in test [3]. For the same compound, the activity, negative = inhibition in test [4] was 6.95%. For the same compound, the Potency entry in test [7] and in test [8] was “inactive” each time.
`CN(C)Cc1cc(C(C)(C)C)cc(CNC2CCCCC2)c1O`: the figures for the Potency in test [1], in test [5] and in test [6] were > 11.4 µM, > 46 µM and > 9.22 µM, respectively. Also, the values for the activity change, negative = inhibition in test [2] and in test [3] were -6.47% and -20.6%, respectively. The activity, negative = inhibition in test [4] is 7.16%. In addition, the Potency entry in test [7] and in test [8] was “inactive” each time.
For `O=C(O)CSc1ccccc1C(=O)O`, the Potency is > 11.4 µM in test [1], > 46 µM in test [5] and > 9.22 µM in test [6]. In addition, the activity change, negative = inhibition in test [2] is 9.97%; in test [3], -5.26%. Also, the activity, negative = inhibition in test [4] was -2.73%. In addition, the Potency result in test [7] and in test [8] was “inactive” in each case.
